Molecules are shown by their SMILES. Compounds without any hit were thinned out: in the full panel of roughly 83,000, 20% have a hit.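 48-hour exposure, single concentration, 96-well plates; percent growth endpoint where 0 means no net growth. Active: below 10.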 Values without a mark were called inactive. Calls of active or inactive are those of the source.

What all share (test): NCI-60 one-dose screen, 48 h (100 = growth as untreated, 0 = no growth, -100 = all killed)
What all share (conditions): 10 µM unless noted

The test system of experiment [1] is DU-145 prostate.
Experiment [2] concerns K-562 leukemia.
In experiment [3] the test system is MALME-3M melanoma.
In experiment [4] the test system is MDA-MB-231 breast.
In experiment [5] the test system is RXF 393 renal.
The test system of experiment [6] is SF-268 CNS.
Experiment [7] relates to SF-295 CNS.
Experiment [8] relates to SF-539 CNS.
For experiment [9], the system named is UACC-257 melanoma.
Experiment [10] has as its system M14 melanoma.

Regarding `O=C(/C=C\c1ccc(NCc2ccc(C(=O)O)cc2)cc1)CCl`, the growth in experiment [1] is 112%; in experiment [2], 9.08% (active); in [3] it was 88.8%; in experiment [4] it was 91.4%; in [5] it was 65.2%; in [6], 74%. Besides, the growth in experiment [7] was 96.4%; in experiment [8], 95%; in experiment [9], 85.6%; in [10], 90.7%.
Turning to `Cc1nnc(/N=C2\NC(=O)/C(=C/C=C/c3ccccc3)S2)s1`, the growth is 57.5% in [1]; 36% in experiment [2]; 54.1% in [3]; 71.4% in experiment [4]; 69.2% in experiment [5]; 51.9% in [6]. Further, the growth in [7] was 32.5%; in experiment [8], 64.9%; in [9], 75.3%; in experiment [10], 49.8%.
For `[N-]=[N+]=Nc1ncc(-c2ccc(C(F)(F)F)cc2)c(NC2CCCCCC2)n1`, the growth in experiment [1] is 37.1% [100 µM]; in experiment [2] it was 8.78% [100 µM] (active); in [3], 62.3% [100 µM]; in [4], 42.3% [100 µM]; in [5], 43.5% [100 µM]; in [6], 38% [100 µM]. The growth in [7] was -19.7% [100 µM] (active); in [8], 66.2% [100 µM]; in experiment [9], 27.6% [100 µM]; in [10], 34.7% [100 µM].
For the compound `O=C(O)c1ccc(Br)nc1`, the growth was 100% in experiment [1]; 100% in experiment [2]; 94.2% in [3]; 100% in experiment [4]; 105% in experiment [5]; 95.4% in experiment [6]. The growth in experiment [7] was 96.9%; in experiment [8], 97.7%; in experiment [9], 88.3%; in [10], 101%.
For `O=C(Nc1ccc(-n2cc(-c3ccncc3)c(-c3ccc(Cl)c(O)c3)n2)cc1)c1cc(C(F)(F)F)cc(C(F)(F)F)c1`, the growth is 74.2% in experiment [1]; 29.7% in experiment [2]; 102% in [3]; 46.3% in [4]; -42.6% (active) in [5]; 61.8% in experiment [6]. The growth in experiment [7] is 25%; in experiment [8], 50.9%; in experiment [9] it was 63.2%; in experiment [10], 45.1%.
As for `COc1ccc(-c2nc(N)n(C(=S)Nc3ccccc3)n2)cc1`, the growth in experiment [1] was 108%; in [2] it was 95%; in [3] it was 89.5%; in [4], 93.9%; in experiment [5] it was 103%; in [6] it was 96.3%. The growth was 91.2% in [7], 97.1% in experiment [8], 105% in [9] and 98.8% in experiment [10].
With `CCCCCCCCCCCCCCCCNC(=S)N/N=C/c1ccc(O)cc1O`, the growth was 79.2% in experiment [1]; 70.3% in [2]; 100% in experiment [3]; 81% in [4]; 74.9% in experiment [5]; 69% in [6]. The growth in experiment [7] was 65.5%; in experiment [8], 110%; in [9], 85.9%; in experiment [10], 61.8%.
For `Cc1nc(NC(=O)NC2CCCCC2)sc1C(=O)NN`, the growth was 109% in experiment [1]; 154% in [2]; -7.04% (active) in [3]; 97.9% in [4]; 112% in experiment [5]; 101% in experiment [6]. Besides, the growth in [7] was 103%; in experiment [8], 113%; in experiment [9], 101%; in experiment [10], 94.9%.
Turning to `Cc1ccc(NCc2cn(-c3ccc(C(=O)O)cc3)nc2-c2ccc(C(=O)O)cc2)cc1`, the growth in [1] is 100%; in experiment [2], 102%; in experiment [3], 93.1%; in experiment [4], 108%; in experiment [5], 121%; in experiment [6], 92.8%. The growth was 103% in experiment [7], 101% in experiment [8], 97.6% in experiment [9] and 99.3% in experiment [10].
As to `COc1cccc2c1nc1cccc(OC)c1[n+]2[O-]`, the growth in experiment [1] was 13.8%; in experiment [2], 39.8%; in [3] it was 16.4%; in experiment [4], 78.5%; in [5] it was -39.6% (active); in [6], 36.9%. Besides, the growth in [7] was 36.7%; in experiment [8] it was 25.2%; in experiment [9], 58.2%; in experiment [10] it was -3.49% (active).
For the compound `CCOC(=O)NC1=NCC(C)(C)S1`, the growth in experiment [1] was 107%; in experiment [2] it was 88.4%; in [3], 103%; in experiment [4] it was 101%; in experiment [5], 111%; in experiment [6] it was 97.8%. In addition, the growth is 98.7% in experiment [7], 110% in experiment [8], 103% in experiment [9] and 103% in [10].
Take `CCCCCCC(=O)C(C)C`: the growth was 106% in experiment [1]; 94.9% in [2]; 89.2% in experiment [3]; 111% in [4]; 101% in experiment [5]; 105% in [6]. For the same compound, the growth was 101% in [7], 104% in experiment [8], 92.8% in [9] and 97.2% in experiment [10].

The values are drawn from PubChem BioAssay (NCI).
